An excerpt weighted towards active compounds, which were near 2.3% of everything screened.
LEDGF integ inh: blocks HIV-1 LEDGF/p75-dependent DNA integration; TR-FRET IN-LEDGF/p75 DNA integration, Eu/Cy5; inhibition, % at 3.7 µM; 370,000 compounds, 0.64% hits;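 active means inhibition above the screen-wide mean plus 3 SD, cut at about 13% in these data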;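 further: signal is the Cy5 over europium emission ratio at 671 and 618 nm; 0% = plate median of compound wells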
MBD2 DNA inh: inhibitors of human MBD2 binding to methylated oligonucleotide. TR-FRET. inhibition, % at 4.4 µM. 370,000 compounds, 0.31% hits. AID 686964; in the data active means inhibition above about 13%
PLCb3 inh: PLC-beta3 (human) inhibition, primary screen; 370,000 compounds, 0.18% hits; Purified PLC-beta3, fluorogenic substrate, fluorescence; inhibition, % at 12.2 µM; Q01970; in the data active means inhibition above about 11%;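 further: 0% = median of compound wells on plate and 100% = full blocker control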
UHRF1 binding: blocks human UHRF1 binding to methylated DNA; AID 687016; 370,000 compounds, 0.75% hits; UHRF1 binding to methylated oligo, TR-FRET; inhibition, % at 4.4 µM; in the data active means inhibition above about 21%;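 further: UHRF1 SRA domain binding a hemimethylated CpG hairpin DNA probe; 0% = median of test compound wells and 100% = reference inhibitor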
PLC-gamma1 inh: PLC-gamma1 (human) inhibition, primary screen; purified PLC-gamma1, fluorogenic substrate, fluorescence; inhibition, % at 12.2 µM; 370,000 compounds, 0.84% hits; in the data active means inhibition above about 9.5%
* hit, by the source's call; i = inactive.

SMILES	LEDGF integ inh	MBD2 DNA inh	PLCb3 inh	UHRF1 binding	PLC-gamma1 inh
O=C(COc1cccc(NC(=O)c2ccccc2)c1)c1ccccc1	5	8	5	27*	0
Cc1cc(NC(=O)Cn2ccc([N+](=O)[O-])n2)no1	-2	0	-4	23*	2
Cc1ccc(COC(=O)c2cccc(S(=O)(=O)N3CCCCCC3)c2)cc1	3	8	-13	25*	2
CCN(CC)C(=O)[C@H]1C[C@H](CC(=O)NCCc2ccccn2)C(=O)N2CCc3c([nH]c4cc(CCC(=O)N(C)C)ccc34)[C@]12C	8	7	-2	21*	-3
CCN1CCN(c2ccc(S(=O)(=O)N3CCCCC3)cc2NC(=O)CC(C)c2ccccc2)CC1 (configuration not stated)	-1	1	-2	52*	-3
FC(F)(F)c1ccc(CSc2nccn2-c2ccccc2)cc1	-1	-5	3	80*	1
COCC(C)OC(=O)/C(C#N)=C\c1coc2ccc(C)cc2c1=O (configuration not stated)	4	-2	-173	45*	-152
S=c1[nH]cc(-c2ccccc2)n1-c1ccccc1	1	0	6	5	13*
C[C@H]1[C@H](c2ccccc2)OC(O)([C@H](Cc2ccccc2)NC(=O)OC(C)(C)C)CN1C (some centres not stated)	0	6	-22	2	2
O=C(O)CC1c2ccccc2CCN1S(=O)(=O)c1cccs1 (configuration not stated)	-4	8	-6	24*	-4
Cc1ccc(-c2cc(C(=O)NN=Cc3ccc(-c4ccccc4)cc3)[nH]n2)cc1	-3	1	-2	-1	0
Cc1ccc(C2=NN(CCC(=O)NC3CCCC3)C(=O)CC2)cc1	8	2	-1	23*	1
CCOC(=O)C1=C(C)NC(C)=C(C(=O)OCC)C1c1cccc([N+](=O)[O-])c1	5	-2	8	0	4
O=C(CSc1nnc(COc2ccccc2)n1-c1ccccc1)Nc1ccc(S(=O)(=O)Nc2nccs2)cc1	2	4	2	-1	-1
CCN(CCCc1ccccc1)CCCc1ccccc1	1	-3	0	1	1
O=C(COC(=O)c1ccccc1Cl)Nc1cccnc1Cl	-1	-2	-1	-1	7
CCCCc1nc2ccccc2c(NC(=O)CN2CCCC2)c1CCC	6	-1	0	7	2
COc1cc2c(cc1OC)C(c1ccccc1)NC(C)(C)C2 (configuration not stated)	-5	-1	-4	46*	0
Cc1ccc(NC(=O)c2ccc(CS(=O)(=O)Cc3ccccc3C)o2)c(C)c1	-4	-1	0	2	1
COC(=O)c1cc(NC(=O)NC2CCCCN(Cc3cccc(Cl)c3)C2=O)cc(C(=O)OC)c1 (configuration not stated)	-3	0	-1	0	-1
C[C@H]1[C@@H](NC(=O)c2ccc(C(C)(C)C)cc2)CC[C@@]23CCCN2C(=O)CCC[C@@H]13	0	-3	2	2	4
O=C(O)c1cc(O)c2c(c1)[C@@H]([C@H]1c3cc(C(=O)O)cc(O)c3C(=O)c3c(O[C@@H]4O[C@H](CO)[C@@H](O)[C@H](O)[C@H]4O)cccc31)c1cccc(OC3O[C@H](CO)[C@@H](O)[C@H](O)[C@H]3O)c1C2=O (some centres not stated)	74*	38*	12*	80*	7
CN1N=C(c2ccc(Cl)cc2)CC(c2ccc(Cl)cc2)C1=O (configuration not stated)	1	7	2	22*	2
N=C1/C(=C/c2ccc(-c3cccc(C(=O)O)c3)o2)C(=O)N=C2SC=C(c3ccccc3)N12	24*	7	-23	5	-18
Cc1ccccc1NC(=O)c1ccc([N+](=O)[O-])o1	4	2	4	2	5
SMILES	LEDGF integ inh	MBD2 DNA inh	PLCb3 inh	UHRF1 binding	PLC-gamma1 inh
CCOC(=O)[C@]12CCCC=C1N(Cc1ccc(OC)cc1)C(=O)[C@@H]2CC(=O)N1CCCC1	1	4	7	6	9
O=C(C1CCCN(S(=O)(=O)c2ccc(Br)s2)C1)N1CCN(Cc2ccccc2)CC1 (configuration not stated)	-4	-3	-2	3	-1
CCOc1ccc(C(=O)c2ccc([N+](=O)[O-])cc2Cl)cc1	-3	-4	1	3	8
Cc1cccc(-c2cccc3c4c([nH]c23)[C@@H]2C[C@H](N(C)C(=O)OCc3ccccc3)[C@H]([C@H](C)O)CN2CC4)c1	0	0	-243	-3	-176
CCCCCCCCNS(=O)(=O)CCNCc1ccccc1	-3	1	-1	23*	0
Cc1ccc(N2C(=O)CC(Cc3cc(C)cc(C)c3)C2=O)cc1 (configuration not stated)	-5	11	-6	24*	0
COC(=O)[C@]12C[C@H](CC(=O)N3CCSCC3)C(=O)N(Cc3cccc4ccccc34)C1=C[C@H](COCc1ccccc1)O[C@@H]2C	-3	-1	-2	2	4
Cc1ccc(NC(=O)CN2C(=O)S/C(=C/c3ccc(-c4cc(C(=O)O)ccc4C)o3)C2=O)cc1C	9	8	-26	33*	-22
Cc1cccc(NC(=O)CNCC(=O)Nc2cccc(C)c2C)c1C	7	6	-6	0	3
COc1ccc(C(=O)Oc2ccc(C(=S)N3CCOCC3)cc2)cc1	-3	0	8	4	13*
COc1ccc(-c2nn(-c3ccccc3)cc2C=O)cc1[N+](=O)[O-]	3	0	-3	2	1
COc1ccc(NC(=O)CSc2nnc(-c3ccco3)n2N)cc1Cl	-1	-1	-4	22*	2
Cc1cccc(Cn2cc(COC(=O)NCC(C)C)nn2)c1	-2	2	-1	-1	4
CCc1ccccc1NS(=O)(=O)c1c(C(=O)N2CCCCCC2)c(C)n(C)c1C	-2	2	-4	21*	-1
O=C(NCCCn1ccnc1)/C(=C/c1ccccc1)NC(=O)c1ccccc1	-4	7	-8	25*	0
Cc1ccc(S(=O)(=O)N(C)[C@H]2C[C@H]3c4cc(-c5ccccc5C)ccc4CCN3C[C@H]2[C@H](C)O)cc1	-2	1	-32	0	-34
CC(C)C[C@H]1COc2cc(Br)ccc2S(=O)(=O)N1Cc1cn(Cc2ccco2)nn1	2	-4	2	-1	0
Cc1cccc(-c2cccc3c4c([nH]c23)[C@@H]2C[C@H](N(C)C(=O)NC3CCCCC3)[C@H]([C@H](C)O)C(=O)N2CC4)c1	-2	4	-44	2	-31
O=C(NCc1ccccc1)N1CCC(c2nc3ccc(Cl)cc3[nH]2)CC1	-1	-1	3	0	1
Cc1nn(-c2ccc(Cl)c(Cl)c2)c(C)c1C(=O)O	-3	0	-3	1	0
CC1CCC2(CCC(=O)N2CCCOC(=O)c2ccccc2)CC1 (configuration not stated)	0	0	6	-2	3
Cc1nc([N+](=O)[O-])c(Br)n1Cc1ccccc1	-3	3	-2	0	1
O=C(NCCSc1c[nH]c2ccccc12)C1CC1	-3	1	-2	45*	-1

Compound activity as filed in PubChem.
